Data from the supplement of paper PMC11732987, “Enantioselective OTUD7B fragment discovery through chemoproteomics screening and high-throughput optimisation” (Communications Chemistry, 2025).

Assays:
Experiment in all cases: log2 ratio of Biotin-Ahx-Ub-VS probe labelling (fragment/DMSO); higher = less target engagement (more negative = stronger competition), active = hit call of the paper (q ≤ 0.05, log2 ratio ≤ -1)
Conditions in all cases: compound concentration: 200 uM; treatment time: 3 h
OTUD6B = target: T1, OTUD6B (UniProt Q8N6M0)
T1 sequence (whole entry): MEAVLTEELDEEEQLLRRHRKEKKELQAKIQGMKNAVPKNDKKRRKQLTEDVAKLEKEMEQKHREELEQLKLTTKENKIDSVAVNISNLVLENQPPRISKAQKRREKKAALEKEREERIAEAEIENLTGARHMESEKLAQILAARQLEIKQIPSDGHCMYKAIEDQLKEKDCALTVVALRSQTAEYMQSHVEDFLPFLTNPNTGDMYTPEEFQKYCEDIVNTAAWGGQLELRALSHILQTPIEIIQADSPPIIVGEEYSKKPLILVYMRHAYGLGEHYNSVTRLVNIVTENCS
How it was run: (§1)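 HEK293T lysate (495 µg per sample, in Tris/CHAPS/IGEPAL buffer with protease inhibitors) was exposed in triplicate for 3 h to fragment at 200 µM or to vehicle, then to Biotin-Ahx-Ub-VS at 0.5 µM final for 1 h. Labelled DUBs were enriched on NeutrAvidin, digested with LysC and trypsin, and analysed by diaPASEF LC-MS/MS. Spectronaut label-free quantities were normalised to the global median, and values are average log2 ratios of fragment over vehicle from an unpaired t-test. Only proteins with ≥2 unique peptides were used.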

OTUD7B = target: T2, OTUD7B (UniProt Q6GQQ9)
T2 sequence (whole entry): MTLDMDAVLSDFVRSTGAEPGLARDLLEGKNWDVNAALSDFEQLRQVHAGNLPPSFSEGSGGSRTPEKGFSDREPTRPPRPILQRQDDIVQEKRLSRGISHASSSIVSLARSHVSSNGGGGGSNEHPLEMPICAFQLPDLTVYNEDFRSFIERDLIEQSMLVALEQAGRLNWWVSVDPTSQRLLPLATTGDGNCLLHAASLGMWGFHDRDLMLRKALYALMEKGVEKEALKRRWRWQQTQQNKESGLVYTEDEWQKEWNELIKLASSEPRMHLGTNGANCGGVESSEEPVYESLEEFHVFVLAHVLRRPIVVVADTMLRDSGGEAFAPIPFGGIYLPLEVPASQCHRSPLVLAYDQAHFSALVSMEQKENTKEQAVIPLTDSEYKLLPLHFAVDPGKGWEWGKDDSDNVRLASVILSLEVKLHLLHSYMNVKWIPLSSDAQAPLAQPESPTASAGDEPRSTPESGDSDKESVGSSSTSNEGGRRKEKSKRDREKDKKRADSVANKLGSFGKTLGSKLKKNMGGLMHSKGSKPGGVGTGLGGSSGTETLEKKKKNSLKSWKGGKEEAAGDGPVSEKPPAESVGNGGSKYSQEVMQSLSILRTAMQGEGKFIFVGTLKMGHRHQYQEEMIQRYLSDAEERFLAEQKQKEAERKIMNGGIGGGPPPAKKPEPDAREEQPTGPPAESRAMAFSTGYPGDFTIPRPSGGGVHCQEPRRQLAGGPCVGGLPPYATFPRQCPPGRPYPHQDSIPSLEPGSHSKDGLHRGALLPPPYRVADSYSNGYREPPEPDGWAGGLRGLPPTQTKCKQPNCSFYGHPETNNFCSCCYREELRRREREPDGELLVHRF
How it was run: as §1

PRPF8 = PRPF8 (UniProt Q6P2Q9)
How it was run: as §1

PSMD7 = target: T3, PSMD7 (UniProt P51665)
T3 sequence (whole entry): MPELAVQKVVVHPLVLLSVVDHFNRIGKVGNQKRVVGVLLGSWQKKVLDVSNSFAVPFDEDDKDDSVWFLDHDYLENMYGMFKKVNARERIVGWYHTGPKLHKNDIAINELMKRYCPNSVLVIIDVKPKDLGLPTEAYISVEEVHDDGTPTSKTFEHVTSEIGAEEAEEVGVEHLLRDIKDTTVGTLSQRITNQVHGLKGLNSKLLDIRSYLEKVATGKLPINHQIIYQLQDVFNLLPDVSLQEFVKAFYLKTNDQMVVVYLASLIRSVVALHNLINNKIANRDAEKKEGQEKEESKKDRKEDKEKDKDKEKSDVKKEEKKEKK
How it was run: as §1

UCHL1 = UCHL1 (UniProt P09936)
How it was run: as §1

UCHL3 = target: T4, UCHL3 (UniProt P15374)
T4 sequence (whole entry): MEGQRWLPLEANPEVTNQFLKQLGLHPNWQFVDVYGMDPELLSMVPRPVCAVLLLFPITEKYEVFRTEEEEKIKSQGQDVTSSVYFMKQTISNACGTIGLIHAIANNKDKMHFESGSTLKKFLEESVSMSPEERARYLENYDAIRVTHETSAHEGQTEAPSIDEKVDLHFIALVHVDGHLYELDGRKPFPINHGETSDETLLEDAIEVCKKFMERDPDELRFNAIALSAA
How it was run: as §1

UCHL5 = target: T5, UCHL5 (UniProt Q9Y5K5)
T5 sequence (whole entry): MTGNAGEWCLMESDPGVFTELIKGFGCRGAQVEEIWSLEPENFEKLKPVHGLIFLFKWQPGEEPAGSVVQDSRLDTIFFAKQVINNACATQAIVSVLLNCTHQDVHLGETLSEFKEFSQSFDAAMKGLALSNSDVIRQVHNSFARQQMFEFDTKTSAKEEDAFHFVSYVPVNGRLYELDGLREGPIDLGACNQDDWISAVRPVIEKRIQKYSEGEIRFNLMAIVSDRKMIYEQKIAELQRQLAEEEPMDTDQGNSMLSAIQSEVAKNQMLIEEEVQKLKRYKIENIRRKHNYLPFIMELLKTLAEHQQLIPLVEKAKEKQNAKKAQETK
How it was run: as §1

USP10 = USP10 (UniProt Q14694)
How it was run: as §1

USP15 = target: T6, USP15 (UniProt Q9Y4E8)
T6 sequence (whole entry): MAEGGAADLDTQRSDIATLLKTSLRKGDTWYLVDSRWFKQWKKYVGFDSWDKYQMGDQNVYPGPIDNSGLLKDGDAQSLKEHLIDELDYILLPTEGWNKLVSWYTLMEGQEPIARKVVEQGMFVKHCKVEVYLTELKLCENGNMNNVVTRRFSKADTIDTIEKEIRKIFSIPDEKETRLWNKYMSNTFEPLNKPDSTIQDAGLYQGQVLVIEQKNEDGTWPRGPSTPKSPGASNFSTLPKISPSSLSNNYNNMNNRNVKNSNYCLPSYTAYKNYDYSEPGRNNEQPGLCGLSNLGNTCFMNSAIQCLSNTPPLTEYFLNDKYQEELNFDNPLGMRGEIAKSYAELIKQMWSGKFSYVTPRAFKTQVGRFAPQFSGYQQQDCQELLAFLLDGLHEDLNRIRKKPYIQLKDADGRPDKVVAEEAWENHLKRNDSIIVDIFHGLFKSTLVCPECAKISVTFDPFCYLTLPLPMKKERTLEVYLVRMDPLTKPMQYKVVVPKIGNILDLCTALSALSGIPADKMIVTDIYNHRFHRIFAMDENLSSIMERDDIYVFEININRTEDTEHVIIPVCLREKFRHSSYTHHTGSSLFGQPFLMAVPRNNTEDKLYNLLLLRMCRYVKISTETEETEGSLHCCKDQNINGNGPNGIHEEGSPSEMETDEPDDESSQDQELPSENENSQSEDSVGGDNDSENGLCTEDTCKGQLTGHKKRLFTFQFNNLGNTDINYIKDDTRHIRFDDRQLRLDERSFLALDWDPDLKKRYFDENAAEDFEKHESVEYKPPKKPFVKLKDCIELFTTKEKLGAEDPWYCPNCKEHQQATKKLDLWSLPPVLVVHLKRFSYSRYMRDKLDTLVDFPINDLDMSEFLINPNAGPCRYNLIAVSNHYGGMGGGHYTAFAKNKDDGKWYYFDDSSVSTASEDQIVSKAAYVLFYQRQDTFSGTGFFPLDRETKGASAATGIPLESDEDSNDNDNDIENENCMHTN
How it was run: as §1

USP16 = USP16 (UniProt Q9Y5T5)
How it was run: as §1

Measured: log2 ratio of Biotin-Ahx-Ub-VS probe labelling

USP10, sequence (Q14694 whole entry): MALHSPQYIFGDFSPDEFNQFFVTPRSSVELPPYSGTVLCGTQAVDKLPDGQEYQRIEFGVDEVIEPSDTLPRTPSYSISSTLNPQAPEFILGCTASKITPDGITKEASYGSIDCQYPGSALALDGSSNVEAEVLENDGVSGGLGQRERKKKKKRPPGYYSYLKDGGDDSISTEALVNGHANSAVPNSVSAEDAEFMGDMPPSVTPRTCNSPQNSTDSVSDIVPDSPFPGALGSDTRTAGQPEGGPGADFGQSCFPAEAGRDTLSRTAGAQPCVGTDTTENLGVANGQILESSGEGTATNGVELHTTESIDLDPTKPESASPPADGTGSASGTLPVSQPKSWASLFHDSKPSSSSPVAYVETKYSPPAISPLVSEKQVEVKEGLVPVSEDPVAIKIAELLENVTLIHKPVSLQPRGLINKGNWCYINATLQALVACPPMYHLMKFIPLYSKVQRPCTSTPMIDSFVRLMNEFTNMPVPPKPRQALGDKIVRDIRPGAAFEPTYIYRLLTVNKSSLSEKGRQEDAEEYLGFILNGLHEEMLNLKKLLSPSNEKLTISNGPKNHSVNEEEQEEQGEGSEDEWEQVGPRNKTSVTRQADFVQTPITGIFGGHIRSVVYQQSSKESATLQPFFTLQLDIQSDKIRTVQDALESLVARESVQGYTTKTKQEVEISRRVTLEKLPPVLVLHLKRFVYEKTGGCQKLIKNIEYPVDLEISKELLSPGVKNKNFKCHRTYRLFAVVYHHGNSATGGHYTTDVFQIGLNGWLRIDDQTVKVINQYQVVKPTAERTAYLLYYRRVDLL
UCHL1, sequence (P09936 whole entry, looked up): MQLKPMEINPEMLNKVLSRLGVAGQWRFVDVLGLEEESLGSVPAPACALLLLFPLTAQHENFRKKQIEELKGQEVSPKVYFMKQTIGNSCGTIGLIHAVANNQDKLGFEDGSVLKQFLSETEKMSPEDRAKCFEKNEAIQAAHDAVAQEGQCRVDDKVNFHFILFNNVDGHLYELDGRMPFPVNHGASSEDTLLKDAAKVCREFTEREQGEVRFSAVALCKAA
USP16, sequence (Q9Y5T5 whole entry, looked up): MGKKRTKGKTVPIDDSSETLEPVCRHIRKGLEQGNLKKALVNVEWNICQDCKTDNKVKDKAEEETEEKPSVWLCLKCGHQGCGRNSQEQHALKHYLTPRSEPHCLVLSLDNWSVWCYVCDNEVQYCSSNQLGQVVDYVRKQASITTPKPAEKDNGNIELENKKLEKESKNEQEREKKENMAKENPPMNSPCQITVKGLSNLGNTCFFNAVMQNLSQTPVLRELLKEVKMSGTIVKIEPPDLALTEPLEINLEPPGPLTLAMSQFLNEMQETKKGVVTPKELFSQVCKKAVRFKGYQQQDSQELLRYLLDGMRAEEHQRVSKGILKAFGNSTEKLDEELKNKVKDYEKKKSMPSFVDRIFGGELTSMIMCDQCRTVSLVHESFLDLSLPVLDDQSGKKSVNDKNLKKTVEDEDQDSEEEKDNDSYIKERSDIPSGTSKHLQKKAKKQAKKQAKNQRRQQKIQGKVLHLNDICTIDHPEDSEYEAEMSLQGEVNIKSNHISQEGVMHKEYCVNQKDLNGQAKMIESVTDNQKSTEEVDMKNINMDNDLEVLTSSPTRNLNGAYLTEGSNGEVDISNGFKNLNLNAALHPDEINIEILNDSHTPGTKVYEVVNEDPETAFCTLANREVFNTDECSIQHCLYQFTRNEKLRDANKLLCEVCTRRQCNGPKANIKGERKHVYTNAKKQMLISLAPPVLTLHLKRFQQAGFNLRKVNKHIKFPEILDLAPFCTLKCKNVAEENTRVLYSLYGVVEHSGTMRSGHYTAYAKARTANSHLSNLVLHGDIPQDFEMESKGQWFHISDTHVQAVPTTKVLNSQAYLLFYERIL

NC(=O)C1CCCCN1C(=O)CCl (stereo not given)
active: OTUD7B -1.65 | UCHL1 -1.52
inactive: OTUD6B -0.175 | PRPF8 -0.153 | PSMD7 -0.146 | UCHL3 0.215 | UCHL5 -0.42 | USP10 -0.0331 | USP15 -0.0982 | USP16 0.0843
